# ELG1 genotox: inducers of genotoxicity in HEK293T ELG1-luciferase cells; HEK293T ELG1-luciferase reporter, luminescence, 16 h; Potency, µM (doses to about 46 µM), inactives show at the highest dose activity change, positive = activation, hits mostly activators; actives 1.3% (n = 330,000); note: % of control where 0% means no effect; nearly all actives have a fitted effect of over 60% in size
#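 ELG1-luciferase HEK293T cells, 2,000/well; compound pinned in; 16 hr, 37 °C, 5% CO2; ONE-Glo, 30 min RT; luminescence on CCD imager.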
# Rab9 prom act: Rab9 promoter activation. Huh7 Rab9 promoter-luciferase reporter, luminescence, 24 h. Potency, µM (top dose mostly 9.22 µM), for inactives: at the top dose activation, negative = inhibition, usual class: activators. actives 2.8% (n = 320,000); note: % of control where 0% means no effect; nearly all actives have a fitted effect of over 60% in size
#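 Using Huh7 cells stably transfected with Rab9 promoter–luciferase, compounds were incubated 24 h at 37 °C, 5% CO2; luciferase luminescence was read 10 min after reagent addition.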
# NPC1 prom act: activates the NPC1 promoter; Potency, µM (titrated, usually from 9.22 µM), inactives show top-dose activation, actives largely listed as activators; Huh7 NPC1 promoter luciferase reporter, 24 h; actives 2.4% (n = 320,000); note: % of control where 0% means no effect; nearly all actives have a fitted effect of over 60% in size
#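 Readout is luciferase luminescence, reflecting NPC1 promoter activation in stably transfected Huh7 cells after 24 h compound exposure at 37 °C in reduced-serum medium with 10% FBS.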
# FLuc counter: inhibits or activates purified firefly luciferase, miR-21 counter-screen; purified FLuc, Km substrates, luminescence inhibition; Potency, µM (top dose mostly 57.5 µM), without a hit: at the top dose activity change, negative = inhibition, hits mostly inhibitors; actives 6.9% (n = 360,000); AID 588342;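 note: plate controls were vehicle for no effect and reference inhibitor for full effect; nearly all actives have a fitted effect of over 55% in size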
# Target sequence (P08659 whole entry, looked up): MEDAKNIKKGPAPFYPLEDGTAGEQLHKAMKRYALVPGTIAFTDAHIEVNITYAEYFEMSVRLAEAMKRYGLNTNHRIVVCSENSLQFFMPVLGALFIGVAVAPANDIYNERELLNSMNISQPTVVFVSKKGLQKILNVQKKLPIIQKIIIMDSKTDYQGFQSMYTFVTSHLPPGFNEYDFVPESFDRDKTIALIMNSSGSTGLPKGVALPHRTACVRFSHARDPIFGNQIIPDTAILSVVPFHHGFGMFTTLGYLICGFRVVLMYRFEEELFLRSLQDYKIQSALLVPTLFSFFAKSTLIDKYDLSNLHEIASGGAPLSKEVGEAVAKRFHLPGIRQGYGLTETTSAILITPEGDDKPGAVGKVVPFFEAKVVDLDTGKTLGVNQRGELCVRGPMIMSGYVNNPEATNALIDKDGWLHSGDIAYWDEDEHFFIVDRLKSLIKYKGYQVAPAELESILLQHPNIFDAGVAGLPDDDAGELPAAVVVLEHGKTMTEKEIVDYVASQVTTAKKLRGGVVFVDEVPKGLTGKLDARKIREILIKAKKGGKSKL
#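 Purified P. pyralis luciferase (10nM final) with 10uM D-luciferin and 10uM ATP (Km levels) in 50mM Tris acetate pH 7.5, 10mM Mg acetate, 0.01% Tween-20, 0.05% BSA; qHTS 6-point titration, ~60 µM downward; luminescence read.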
# SMN2 splice up: increases expression of the SMN2 splice variant | actives 2.8% (n = 210,000) | Potency, µM (doses to about 46.1 µM), for the others: at the top dose activity change, positive = activation, actives largely listed as activators | HEK293 SMN2-luciferase splicing reporter, luminescence, 30-36 h; note: % of control where 0% means no effect; nearly all actives have a fitted effect of over 55% in size
#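 HEK293 cells carry an SMN2 minigene-luciferase reporter in which exon 7 inclusion puts luciferase in frame. Cells were seeded at 2000 cells/well, attached for 10-12 hours, then exposed to compounds for 30-36 hours at 37C before ONE-Glo luminescence.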
# ELG1 repair inh: blocks ELG1-dependent DNA repair in HEK293T cells. HEK293T ELG1-luciferase reporter, luminescence, 16 h; DNA damage induced by 5-fluorouridine. Potency, µM (series often up to 46.1 µM), for the others: at the highest dose activity change, negative = inhibition, usual class: inhibitors. actives 2.3% (n = 330,000); note: % is set by controls: 0 for no effect and ±100 for the full control effect; nearly all actives have a fitted effect of over 55% in size
#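 Cells (2,000 per well) received 5-fluorouridine plus test compound or DMSO and were incubated 16 hr at 37 °C, 5% CO2. Luciferase activity was read by luminescence 30 min after ONE-Glo addition; signal suppression marked inhibition of damage-induced ELG1 function.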
# The depositor's hits bear a star; ? = inconclusive; nt = no result shown; [ ] = another dose, or the depositor's remark. Rows were chosen to be rich in hits. Some 9.2% of all compounds tested hit in one or more screens of this group. Calls come from the whole dose curve; as a rule, active = well fitted curve in the direction sought with a large enough effect; inconclusive = small, poorly fitted or top-dose-only effect, or another doubt; inactive = no such curve, though single readings can be large; an effect the other way counts as inactive or inconclusive. Potency is the fitted concentration of half-maximal effect.
SMILES,ELG1 genotox,Rab9 prom act,NPC1 prom act,FLuc counter,SMN2 splice up,ELG1 repair inh
COc1ccc(NC(=O)CNc2cc(C)ccc2C)cc1S(=O)(=O)N1CCOCC1,1.0%,0.3%,-3.7%,-1.8%,nt,-14.5%
COc1cccc(CCc2nnc(CCC(=O)NC(C)c3c(C)nn(C)c3C)o2)c1 (centres undefined),1.2%,12.2%,1.0%,3.4%,nt,19.5%
O=C(NCCc1ccc2c(c1)OCCO2)c1ccccn1,?,2µM*,2.24µM*,12µM*,nt,?
COCCn1c(C)cc(C(=O)COC(=O)c2ccc([N+](=O)[O-])o2)c1C,-0.8%,7.4%,4.6%,12µM*,2.8%,?
Cc1ccc(OC(=O)CSc2nnc(CNC(=O)c3ccccc3)o2)cc1,nt,nt,nt,-1.6%,nt,nt
CCN(CC)C(=S)NC(=O)c1cc(OC)c(OC)c(OC)c1,0.1%,-15.4%,-8.1%,-2.1%,-2.7%,2.5%
CCOC(=O)c1sc(-c2ccc(Br)cc2)cc1N,?,2.82µM*,2.24µM*,4.78µM*,12.6µM*,?
CCc1nnc(NC(=O)c2ccc3ncsc3c2)s1,?,?,?,23.9µM*,nt,?
CCc1ccc(NC(=O)Nc2ccsc2C(=O)OC)cc1,2.06µM*,?,17.4%,0.338µM*,nt,?
Cc1c(C(=O)N2CCc3ccccc32)oc2c1C(=O)CC(C)(C)C2,3.26µM*,?,24.2%,8.49µM*,12.6µM*,?
COc1ccc(C=C2C(=O)OC(C)(C)OC2=O)cc1OC,2.7%,0.2%[1.84 µM],-2.7%,-11.0%,nt,?
NC(=O)c1cnn(-c2cc(Oc3ccccc3)ncn2)c1N,?,2.51µM*,3.16µM*,?,nt,?
COc1cc(C)ccc1OCCOc1c(C)cccc1Cl,13.5%,?,16.6%,26.9µM*,-11.0%,?
O=C(c1ccco1)N(CCO)Cc1cc2cc3c(cc2[nH]c1=O)OCO3,0.8%,?,1.3%,-3.5%,2.0%,7.4%
Cc1ccc(NC(=O)Cn2cccc2)c(C)c1,4.9%,0.9%,3.4%,4.0%,-3.8%,?
CCOC(=O)c1c(NC(=O)c2cccs2)sc2c1CCN(C(=O)OCC)C2,-15.9%,1.4%,-3.2%,-3.5%,?,?
COc1ccc(N2CCN(C(=O)CCCn3c(=S)[nH]c4cc5c(cc4c3=O)OCO5)CC2)cc1,1.9%,-0.2%,-2.7%,-1.4%,-21.4%,20.6µM*
CCCCCCNCC1OCc2ccccc2CO1,2.1%,-7.1%,1.5%,6.0%,-12.0%,2.1%
Cc1ccccc1NC(=O)N1CCC(NC(=O)C2CCCCC2)CC1,-5.6%,4.2%,1.3%,-2.2%,nt,-7.4%
CCN(Cc1ccccc1)C(=O)c1cc(-c2ccccc2)n[nH]1,nt,nt,nt,15.1µM*,nt,nt
COc1ccc2nc3oc(C(=O)N4CC(C)CC(C)C4)cc3cc2c1 (centres undefined),2.8%,12.0%,-1.4%,21.3µM*,nt,?
Cc1ccc(SC(=O)c2c(C)noc2-c2cc(C)on2)cc1,-5.8%,1.1%,-4.9%,-3.2%,nt,-2.1%
Cc1ccccc1CNC(=O)c1cnc2sc(N3CCC(C)CC3)nn2c1=O,nt,nt,nt,2.8%,nt,nt
CS(=O)(=O)c1nc(-c2ccc(Br)cc2)cc(-c2ccccc2)c1C#N,-38.0%,-21.2%,-7.9%,5.5%,-40.1%,16.4µM*
N#Cc1nc(Nc2cccc(Cl)c2)c2ncn(C3CCCC3)c2n1,?,1.0%,3.55µM*,1.35µM*,nt,?
O=C(COc1ccc2c(-c3ccccc3)cc(=O)oc2c1)NCC1CCC(C(=O)O)CC1 (centres undefined),4.3%,-4.2%,-6.0%,21.3µM*,nt,6.3%

# Screens (PubChem BioAssay)
